The results in this text go back to ChEMBL document CHEMBL1961873, “Compounds: GSK PKIS; Assays: Nanosyn kinase panel” (2012).

Each structure is given as a SMILES string.

The inhibition is the change of the read-out against control, counted positive when it falls.

For experiment [1], the target named is Protein kinase C gamma type (Homo sapiens) (UniProt P05129). Conditions: at 1 µM.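 Further: each value is an averaged percent inhibition of the enzyme.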
The target in experiment [2] is T1, Protein kinase C iota type (Homo sapiens) (UniProt P41743).
T1 sequence (whole entry): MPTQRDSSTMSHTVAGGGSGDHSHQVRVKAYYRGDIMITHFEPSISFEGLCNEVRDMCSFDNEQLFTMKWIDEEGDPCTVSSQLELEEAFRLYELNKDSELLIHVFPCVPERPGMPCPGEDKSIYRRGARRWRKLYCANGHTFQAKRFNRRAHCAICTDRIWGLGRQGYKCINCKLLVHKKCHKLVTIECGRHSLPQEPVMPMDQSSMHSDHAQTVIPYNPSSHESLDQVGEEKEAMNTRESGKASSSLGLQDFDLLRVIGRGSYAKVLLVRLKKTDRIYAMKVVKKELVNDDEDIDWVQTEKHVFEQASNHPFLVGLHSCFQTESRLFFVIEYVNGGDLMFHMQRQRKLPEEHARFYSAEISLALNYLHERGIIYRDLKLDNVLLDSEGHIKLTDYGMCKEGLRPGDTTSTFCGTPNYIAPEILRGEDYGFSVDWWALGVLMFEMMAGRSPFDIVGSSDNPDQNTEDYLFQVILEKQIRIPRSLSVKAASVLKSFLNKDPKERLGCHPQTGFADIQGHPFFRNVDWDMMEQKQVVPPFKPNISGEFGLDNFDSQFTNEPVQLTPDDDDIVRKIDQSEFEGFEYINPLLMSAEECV
Conditions: at 0.1 µM.

The target of experiment [3] is T1, Protein kinase C iota type (Homo sapiens). The following applies: at 1 µM.
Experiment [4] has as its target Protein kinase C theta type (Homo sapiens) (UniProt Q04759). The following applies: at 0.1 µM.
For experiment [5] the target is unchanged. Conditions: at 1 µM.
In experiment [6] the target is Protein kinase C beta type (Homo sapiens) (UniProt P05771). The following applies: at 0.1 µM.
Experiment [7] shares this target. Conditions: at 1 µM.
In experiment [8] the target is T2, Serine/threonine-protein kinase D1 (Homo sapiens) (UniProt Q15139).
T2 sequence (whole entry): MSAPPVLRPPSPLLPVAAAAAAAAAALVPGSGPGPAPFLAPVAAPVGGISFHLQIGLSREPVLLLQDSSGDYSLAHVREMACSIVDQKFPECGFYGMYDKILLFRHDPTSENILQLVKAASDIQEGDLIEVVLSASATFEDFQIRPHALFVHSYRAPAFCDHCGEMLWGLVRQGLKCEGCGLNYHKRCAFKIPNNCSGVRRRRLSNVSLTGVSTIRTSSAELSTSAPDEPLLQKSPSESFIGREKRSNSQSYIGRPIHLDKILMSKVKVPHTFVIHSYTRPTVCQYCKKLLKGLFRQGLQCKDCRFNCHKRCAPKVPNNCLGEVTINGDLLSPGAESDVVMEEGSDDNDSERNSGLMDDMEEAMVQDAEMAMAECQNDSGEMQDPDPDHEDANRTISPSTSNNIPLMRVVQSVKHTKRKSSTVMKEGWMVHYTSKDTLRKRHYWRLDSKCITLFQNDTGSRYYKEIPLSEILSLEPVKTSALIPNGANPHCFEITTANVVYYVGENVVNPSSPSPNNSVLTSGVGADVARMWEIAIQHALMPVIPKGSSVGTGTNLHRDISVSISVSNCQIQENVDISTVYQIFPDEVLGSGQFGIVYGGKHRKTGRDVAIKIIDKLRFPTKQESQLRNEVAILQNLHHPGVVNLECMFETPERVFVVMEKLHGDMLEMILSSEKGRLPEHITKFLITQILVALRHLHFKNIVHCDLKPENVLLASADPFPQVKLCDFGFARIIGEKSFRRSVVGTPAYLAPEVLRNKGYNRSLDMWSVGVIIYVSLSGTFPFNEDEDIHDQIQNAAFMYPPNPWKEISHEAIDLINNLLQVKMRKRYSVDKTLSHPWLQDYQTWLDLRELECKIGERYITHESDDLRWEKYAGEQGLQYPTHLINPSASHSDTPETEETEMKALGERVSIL
The following applies: at 0.1 µM.

Experiment [9] has as its target T2, Serine/threonine-protein kinase D1 (Homo sapiens). The following applies: at 1 µM.
Experiment [10] has as its target T3, Serine/threonine-protein kinase D2 (Homo sapiens) (UniProt Q9BZL6).
T3 sequence (whole entry): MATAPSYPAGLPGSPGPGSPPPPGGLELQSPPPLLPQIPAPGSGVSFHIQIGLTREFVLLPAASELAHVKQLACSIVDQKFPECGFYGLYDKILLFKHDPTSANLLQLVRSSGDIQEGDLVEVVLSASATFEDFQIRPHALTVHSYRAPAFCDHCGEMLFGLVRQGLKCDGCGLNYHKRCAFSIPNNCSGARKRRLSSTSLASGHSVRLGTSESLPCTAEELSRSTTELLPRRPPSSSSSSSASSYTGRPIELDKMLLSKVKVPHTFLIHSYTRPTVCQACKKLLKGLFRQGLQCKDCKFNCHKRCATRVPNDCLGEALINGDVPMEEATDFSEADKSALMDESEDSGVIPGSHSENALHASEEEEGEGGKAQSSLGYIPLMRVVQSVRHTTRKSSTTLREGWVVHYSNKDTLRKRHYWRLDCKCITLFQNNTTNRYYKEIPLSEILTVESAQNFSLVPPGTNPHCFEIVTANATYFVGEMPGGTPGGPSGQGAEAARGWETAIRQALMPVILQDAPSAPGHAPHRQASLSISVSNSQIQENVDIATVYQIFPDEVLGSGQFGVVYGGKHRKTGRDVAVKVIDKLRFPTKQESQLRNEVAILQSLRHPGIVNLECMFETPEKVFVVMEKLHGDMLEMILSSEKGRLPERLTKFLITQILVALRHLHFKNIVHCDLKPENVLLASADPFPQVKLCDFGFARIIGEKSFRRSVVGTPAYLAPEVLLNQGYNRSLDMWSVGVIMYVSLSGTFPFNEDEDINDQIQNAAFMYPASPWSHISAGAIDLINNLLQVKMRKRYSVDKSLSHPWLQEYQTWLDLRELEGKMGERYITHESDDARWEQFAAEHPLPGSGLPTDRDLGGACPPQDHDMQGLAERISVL
The following applies: at 0.1 µM.

Experiment [11] deals with T3, Serine/threonine-protein kinase D2 (Homo sapiens). The following applies: at 1 µM.
Experiment [12] concerns the target T4, Serine/threonine-protein kinase D3 (Homo sapiens) (UniProt O94806).
T4 sequence (whole entry): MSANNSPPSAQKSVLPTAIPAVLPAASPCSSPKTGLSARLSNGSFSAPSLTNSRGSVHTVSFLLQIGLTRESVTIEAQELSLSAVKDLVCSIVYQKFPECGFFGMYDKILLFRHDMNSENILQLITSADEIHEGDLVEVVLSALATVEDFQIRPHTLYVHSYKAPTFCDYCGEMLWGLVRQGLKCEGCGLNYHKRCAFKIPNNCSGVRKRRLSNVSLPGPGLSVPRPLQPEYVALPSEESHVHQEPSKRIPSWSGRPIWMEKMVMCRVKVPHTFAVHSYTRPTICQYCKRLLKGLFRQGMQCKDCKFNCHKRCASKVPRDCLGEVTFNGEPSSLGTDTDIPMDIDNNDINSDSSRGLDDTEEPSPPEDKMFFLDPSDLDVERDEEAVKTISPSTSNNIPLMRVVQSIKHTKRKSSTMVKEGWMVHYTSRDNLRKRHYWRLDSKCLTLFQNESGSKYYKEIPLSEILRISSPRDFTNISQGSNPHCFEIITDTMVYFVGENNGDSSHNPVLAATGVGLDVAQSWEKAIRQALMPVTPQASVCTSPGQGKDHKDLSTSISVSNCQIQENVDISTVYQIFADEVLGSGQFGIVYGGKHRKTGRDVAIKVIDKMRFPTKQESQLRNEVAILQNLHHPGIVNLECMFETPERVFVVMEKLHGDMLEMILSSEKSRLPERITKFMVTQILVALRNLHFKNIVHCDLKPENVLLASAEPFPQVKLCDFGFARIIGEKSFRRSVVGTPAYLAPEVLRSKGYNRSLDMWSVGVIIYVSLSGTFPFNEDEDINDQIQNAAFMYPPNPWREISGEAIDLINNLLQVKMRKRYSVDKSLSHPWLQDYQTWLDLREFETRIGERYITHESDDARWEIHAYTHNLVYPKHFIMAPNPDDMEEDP
Conditions: at 0.1 µM.

The target of experiment [13] is T4, Serine/threonine-protein kinase D3 (Homo sapiens). The following applies: at 1 µM.
The target in experiment [14] is T5, cGMP-dependent protein kinase 1 (Homo sapiens) (UniProt Q13976).
T5 sequence (whole entry): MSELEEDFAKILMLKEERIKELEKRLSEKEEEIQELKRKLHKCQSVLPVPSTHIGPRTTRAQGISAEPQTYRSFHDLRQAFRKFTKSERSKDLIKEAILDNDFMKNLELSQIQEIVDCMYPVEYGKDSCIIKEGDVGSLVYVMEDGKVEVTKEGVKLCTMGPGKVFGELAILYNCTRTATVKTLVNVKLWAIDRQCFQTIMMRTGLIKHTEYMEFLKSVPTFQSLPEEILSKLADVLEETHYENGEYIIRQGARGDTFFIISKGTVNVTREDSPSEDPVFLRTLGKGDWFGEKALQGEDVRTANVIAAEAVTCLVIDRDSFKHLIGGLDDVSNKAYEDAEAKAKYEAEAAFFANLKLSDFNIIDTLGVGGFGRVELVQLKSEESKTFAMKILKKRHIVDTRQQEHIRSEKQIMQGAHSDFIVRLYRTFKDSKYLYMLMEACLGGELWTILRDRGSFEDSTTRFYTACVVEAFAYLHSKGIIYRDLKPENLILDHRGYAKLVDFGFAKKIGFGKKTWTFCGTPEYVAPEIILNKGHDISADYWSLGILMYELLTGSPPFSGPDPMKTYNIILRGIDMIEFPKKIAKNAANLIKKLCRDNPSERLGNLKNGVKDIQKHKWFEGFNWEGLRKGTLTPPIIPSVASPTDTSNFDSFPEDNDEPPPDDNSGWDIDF
Conditions: at 0.1 µM.

Experiment [15] concerns the target T5, cGMP-dependent protein kinase 1 (Homo sapiens). Conditions: at 1 µM.
Experiment [16] concerns the target T6, cGMP-dependent protein kinase 2 (Homo sapiens) (UniProt Q13237).
T6 sequence (whole entry): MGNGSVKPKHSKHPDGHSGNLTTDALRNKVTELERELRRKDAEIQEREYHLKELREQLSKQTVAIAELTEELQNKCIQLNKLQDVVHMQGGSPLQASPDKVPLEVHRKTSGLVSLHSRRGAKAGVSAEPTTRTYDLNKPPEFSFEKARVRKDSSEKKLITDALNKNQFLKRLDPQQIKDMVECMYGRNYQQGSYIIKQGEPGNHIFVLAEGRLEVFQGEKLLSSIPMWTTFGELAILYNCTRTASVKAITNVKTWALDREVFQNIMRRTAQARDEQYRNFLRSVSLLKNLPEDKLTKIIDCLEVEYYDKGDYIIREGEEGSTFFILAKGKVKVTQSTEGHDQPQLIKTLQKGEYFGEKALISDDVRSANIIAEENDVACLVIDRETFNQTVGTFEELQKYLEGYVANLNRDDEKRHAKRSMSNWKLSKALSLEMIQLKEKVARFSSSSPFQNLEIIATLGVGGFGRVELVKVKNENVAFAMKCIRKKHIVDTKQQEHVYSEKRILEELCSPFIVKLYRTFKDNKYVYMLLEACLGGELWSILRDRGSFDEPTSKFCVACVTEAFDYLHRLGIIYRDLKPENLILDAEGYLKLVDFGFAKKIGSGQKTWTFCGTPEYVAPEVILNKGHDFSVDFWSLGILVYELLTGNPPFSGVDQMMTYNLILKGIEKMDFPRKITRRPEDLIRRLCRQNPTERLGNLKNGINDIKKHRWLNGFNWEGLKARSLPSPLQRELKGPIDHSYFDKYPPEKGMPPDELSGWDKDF
The following applies: at 0.1 µM.

Experiment [17] deals with T6, cGMP-dependent protein kinase 2 (Homo sapiens). The following applies: at 1 µM.
Experiment [18] deals with T7, cAMP-dependent protein kinase catalytic subunit PRKX (Homo sapiens) (UniProt P51817).
T7 sequence (whole entry): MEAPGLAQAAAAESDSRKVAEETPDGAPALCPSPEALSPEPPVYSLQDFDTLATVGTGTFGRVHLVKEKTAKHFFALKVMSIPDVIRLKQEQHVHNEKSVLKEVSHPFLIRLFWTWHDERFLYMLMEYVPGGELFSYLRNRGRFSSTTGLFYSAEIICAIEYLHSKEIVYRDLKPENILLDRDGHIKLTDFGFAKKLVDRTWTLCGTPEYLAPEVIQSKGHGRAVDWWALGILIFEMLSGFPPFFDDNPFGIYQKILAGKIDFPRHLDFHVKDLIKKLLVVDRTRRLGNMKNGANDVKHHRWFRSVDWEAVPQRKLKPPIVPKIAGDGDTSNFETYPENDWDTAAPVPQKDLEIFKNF
Conditions: at 0.1 µM.

Experiment [19] has as its target T7, cAMP-dependent protein kinase catalytic subunit PRKX (Homo sapiens). Conditions: at 1 µM.
Experiment [20] addresses Rho-associated protein kinase 1 (Homo sapiens) (UniProt Q13464). The following applies: at 0.1 µM.

Chain of Protein kinase C theta type (Homo sapiens) (Q04759 whole entry, looked up): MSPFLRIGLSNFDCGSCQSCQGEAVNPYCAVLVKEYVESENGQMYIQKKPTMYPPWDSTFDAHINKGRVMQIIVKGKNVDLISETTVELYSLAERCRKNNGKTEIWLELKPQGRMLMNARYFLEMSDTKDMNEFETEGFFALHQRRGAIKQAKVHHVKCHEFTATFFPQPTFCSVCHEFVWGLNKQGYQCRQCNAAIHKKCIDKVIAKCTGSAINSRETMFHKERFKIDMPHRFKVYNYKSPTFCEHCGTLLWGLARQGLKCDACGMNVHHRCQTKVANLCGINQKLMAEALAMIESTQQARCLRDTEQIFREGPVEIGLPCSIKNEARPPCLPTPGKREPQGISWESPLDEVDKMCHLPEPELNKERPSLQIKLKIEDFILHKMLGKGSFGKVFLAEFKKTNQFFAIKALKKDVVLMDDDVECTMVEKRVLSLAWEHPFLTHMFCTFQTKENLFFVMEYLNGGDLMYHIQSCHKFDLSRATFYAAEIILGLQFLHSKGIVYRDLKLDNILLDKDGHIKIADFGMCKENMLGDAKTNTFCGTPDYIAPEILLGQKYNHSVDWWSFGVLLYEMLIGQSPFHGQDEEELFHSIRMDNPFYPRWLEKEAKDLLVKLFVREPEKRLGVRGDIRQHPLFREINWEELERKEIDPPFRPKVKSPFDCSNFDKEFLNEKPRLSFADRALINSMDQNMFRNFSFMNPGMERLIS
Chain of Protein kinase C beta type (Homo sapiens) (P05771 2-671 limits assumed): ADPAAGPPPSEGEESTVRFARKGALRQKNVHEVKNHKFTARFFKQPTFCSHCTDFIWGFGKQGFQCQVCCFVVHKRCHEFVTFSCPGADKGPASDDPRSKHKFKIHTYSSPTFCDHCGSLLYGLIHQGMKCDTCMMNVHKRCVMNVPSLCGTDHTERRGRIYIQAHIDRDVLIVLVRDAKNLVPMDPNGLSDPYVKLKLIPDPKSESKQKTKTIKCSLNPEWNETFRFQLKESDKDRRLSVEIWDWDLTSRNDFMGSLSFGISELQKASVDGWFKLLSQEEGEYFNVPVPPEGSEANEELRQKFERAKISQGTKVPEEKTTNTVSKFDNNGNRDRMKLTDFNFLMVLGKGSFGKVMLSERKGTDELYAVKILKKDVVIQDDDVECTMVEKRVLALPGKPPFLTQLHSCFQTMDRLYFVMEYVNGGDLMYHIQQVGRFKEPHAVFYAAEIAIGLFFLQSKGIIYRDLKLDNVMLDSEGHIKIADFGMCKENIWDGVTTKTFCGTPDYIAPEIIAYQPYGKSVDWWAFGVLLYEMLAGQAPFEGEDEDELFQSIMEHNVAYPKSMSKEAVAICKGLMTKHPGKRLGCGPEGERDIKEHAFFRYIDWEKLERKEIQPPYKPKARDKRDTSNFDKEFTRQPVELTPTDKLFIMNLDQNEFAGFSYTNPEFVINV
Chain of Rho-associated protein kinase 1 (Homo sapiens) (Q13464 2-1354 limits assumed): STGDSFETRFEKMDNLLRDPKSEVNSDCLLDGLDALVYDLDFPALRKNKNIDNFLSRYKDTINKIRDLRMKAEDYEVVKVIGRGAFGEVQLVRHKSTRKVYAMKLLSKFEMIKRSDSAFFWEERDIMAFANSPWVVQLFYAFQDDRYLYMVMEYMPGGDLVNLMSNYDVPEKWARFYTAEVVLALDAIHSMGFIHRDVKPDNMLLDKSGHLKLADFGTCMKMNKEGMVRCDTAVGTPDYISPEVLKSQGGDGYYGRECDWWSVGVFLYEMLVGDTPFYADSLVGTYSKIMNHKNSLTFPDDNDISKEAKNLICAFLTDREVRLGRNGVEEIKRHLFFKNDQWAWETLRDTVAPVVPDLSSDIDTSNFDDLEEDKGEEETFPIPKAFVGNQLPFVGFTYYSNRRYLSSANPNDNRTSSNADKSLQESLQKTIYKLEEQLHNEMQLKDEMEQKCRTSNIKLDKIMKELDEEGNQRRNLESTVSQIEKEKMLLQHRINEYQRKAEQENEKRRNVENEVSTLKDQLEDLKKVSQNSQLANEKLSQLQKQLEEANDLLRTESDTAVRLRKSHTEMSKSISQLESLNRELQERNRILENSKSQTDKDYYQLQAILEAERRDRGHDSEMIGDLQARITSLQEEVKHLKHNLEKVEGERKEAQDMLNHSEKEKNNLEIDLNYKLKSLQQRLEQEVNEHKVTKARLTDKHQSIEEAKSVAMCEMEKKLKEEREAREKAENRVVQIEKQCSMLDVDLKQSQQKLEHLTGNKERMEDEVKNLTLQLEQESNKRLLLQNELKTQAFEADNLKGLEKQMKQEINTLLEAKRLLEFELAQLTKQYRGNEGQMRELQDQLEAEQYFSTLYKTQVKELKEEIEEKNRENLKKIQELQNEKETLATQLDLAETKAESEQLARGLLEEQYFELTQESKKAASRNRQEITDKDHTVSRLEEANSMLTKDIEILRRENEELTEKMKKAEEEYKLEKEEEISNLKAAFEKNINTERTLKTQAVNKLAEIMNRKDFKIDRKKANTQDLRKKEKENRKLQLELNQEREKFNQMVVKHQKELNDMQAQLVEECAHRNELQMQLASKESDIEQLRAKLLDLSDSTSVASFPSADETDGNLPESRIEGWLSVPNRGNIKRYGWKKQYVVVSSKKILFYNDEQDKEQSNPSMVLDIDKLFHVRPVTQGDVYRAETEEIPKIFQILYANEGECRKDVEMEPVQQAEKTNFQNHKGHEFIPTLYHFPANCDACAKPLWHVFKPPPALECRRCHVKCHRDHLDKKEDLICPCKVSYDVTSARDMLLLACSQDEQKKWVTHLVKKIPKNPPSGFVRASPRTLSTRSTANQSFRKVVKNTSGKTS

`C[C@@H](Oc1cc(-n2cnc3ccc(OCC4CCN(C)CC4)cc32)sc1C(N)=O)c1ccccc1Cl`: the inhibition in experiment [1] was 6.3%; in [2], 1.84%; in experiment [3], 2.7%; in experiment [4] it was 4.47%; in experiment [5], 15.3%; in [6], 3.47%. Besides, the inhibition in [7] is 11.6%; in experiment [8], 6.16%; in [9], 12%; in experiment [10] it was 7.73%; in experiment [11] it was 12.1%; in experiment [12], 5.81%. Further, the inhibition in experiment [13] is 12%; in experiment [14], 3.88%; in experiment [15], 7.13%; in experiment [16], 3.5%; in experiment [17], 7.56%; in experiment [18], 1.81%. The inhibition in experiment [19] was -4.06%; in experiment [20] it was 2.64%.
In the case of `O=C(NCC1CC1)c1ccc(-c2cccc(C(=O)NC3CC3)c2)cc1`, the inhibition in [1] was -1.2%; in experiment [2], 2.21%; in experiment [3], 3.55%; in experiment [4], 1.24%; in experiment [5] it was -0.68%; in experiment [6], 0.69%. The inhibition is -1.18% in [7]; 1.97% in experiment [8]; 2.45% in [9]; 2.36% in experiment [10]; 2.14% in [11]; 2.87% in experiment [12]. Besides, the inhibition worked out at 1.81% in experiment [13]; 3.32% in [14]; 1.97% in experiment [15]; 1.23% in [16]; 0.42% in [17]; 0.49% in experiment [18]. Also, the inhibition is -0.06% in experiment [19] and 1.17% in experiment [20].
